Out of some 5,500 compounds screened, about 2,000 (36%) were called active. About 18% were inconclusive and are not listed. Rule as the data show it: active = normalized growth mostly below about 0.91 (no sharp cut-off); inconclusive = no clear call, values can overlap the other calls; inactive = mostly above about 0.92. Some of the results follow.
Test: chemical genetic growth profiling, strain panel (AID 1159580);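 also: tested at 20 µM; growth read once vehicle control cultures reached saturation at 30 °C; 1 = growth at the plate median or of vehicle wells; lower values mean less growth of the strain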
Conditions: S. cerevisiae deletion strains, growth OD

Measured: normalized growth

O=C(O)c1cc(=O)c2ccc(Cl)cc2[nH]1
inactive: locus YAL013W, strain DEP1, active compounds read low 1.01 | locus YAL021C, strain ccr4, active compounds read low 1 | locus YAL026C, strain drs2, active compounds read low 1.03 | locus YAL030W, strain snc1, active compounds read low 1.01 | locus YAL040C, strain CLN3, active compounds read low 1.01 | locus YBL061C, strain skt5, active compounds read low 1.02 | locus YBR009C, strain hhf1, active compounds read low 1.01 | locus YBR021W, strain FUR4, active compounds read low 1.01 | locus YBR023C, strain chs3, active compounds read low 1.02 | locus YBR171W, strain sec66, active compounds read low 1.03 | locus YBR229C, strain ROT2, active compounds read low 1.02 | locus YBR231C, strain swc5, active compounds read low 1.02 | locus YBR279W, strain paf1, active compounds read low 1.01 | locus YCL011C, strain gbp2, active compounds read low 1.02 | locus YCL016C, strain dcc1, active compounds read low 1.04 | locus YCL029C, strain bik1, active compounds read low 0.998 | locus YCL061C, strain MRC1 (second series), active compounds read low 1.01 | locus YCL061C, strain MRC1, active compounds read low 1.01 | locus YCL069W, strain vba3, active compounds read low 1.01 | locus YCR088W, strain abp1, active compounds read low 1.01 | locus YDL005C, strain med2, active compounds read low 1.02 | locus YDL035C, strain GPR1, active compounds read low 1.02 | locus YDL040C, strain nat1, active compounds read low 1.01 | locus YDL074C, strain BRE1, active compounds read low 1.06 | locus YDL101C, strain DUN1, active compounds read low 1.01 | locus YDL134C, strain PPH21, active compounds read low 1.01 | locus YDL185W, strain tfp1, active compounds read low 0.988 | locus YDL192W, strain arf1, active compounds read low 0.993 | locus YDR001C, strain nth1, active compounds read low 1.01 | locus YDR069C, strain doa4, active compounds read low 0.999 | locus YDR101C, strain arx1, active compounds read low 0.999 | locus YDR137W, strain rgp1, active compounds read low 1.01 | locus YDR150W, strain NUM1, active compounds read low 1.01 | locus YDR159W, strain sac3, active compounds read low 0.998 | locus YDR162C, strain NBP2, active compounds read low 1.01 | locus YDR195W, strain ref2 1 | locus YDR297W, strain sur2, active compounds read low 1.02 | locus YDR318W, strain mcm21, active compounds read low 0.989 | locus YDR334W, strain swr1, active compounds read low 1.01 | locus YDR335W, strain msn5, active compounds read low 1.03 | locus YDR363W, strain ESC2, active compounds read low 1.03 | locus YDR388W, active compounds read low 0.999 | locus YDR392W, strain spt3, active compounds read low 1.07 | locus YDR502C, strain sam2, active compounds read low 1.01 | locus YEL003W, strain gim4, active compounds read low 1.02 | locus YEL037C, strain rad23, active compounds read low 1.02 | locus YEL061C, strain CIN8 (second series), active compounds read low 1.01 | locus YEL061C, strain CIN8, active compounds read low 1.01 | locus YER002W, strain NOP16, active compounds read low 1.03 | locus YER015W, strain faa2, active compounds read low 1.02 | locus YER016W, strain bim1, active compounds read low 1.04 | locus YER110C, active compounds read low 0.99 | locus YER111C, strain swi4, active compounds read low 1.01 | locus YER155C, strain BEM2 (second series), active compounds read low 1.02 | locus YER155C, strain BEM2, active compounds read low 1.01 | locus YER167W, strain BCK2, active compounds read low 0.995 | locus YFR010W, strain ubp6, active compounds read low 0.986 | locus YGL078C, strain dbp3, active compounds read low 1 | locus YGL086W, strain mad1, active compounds read low 1 | locus YGL167C, strain pmr1, active compounds read low 1.01 | locus YGL173C, strain kem1, active compounds read low 1.02 | locus YGL227W, strain vid30, active compounds read low 1.04 | locus YGL240W, strain doc1, active compounds read low 1.01 | locus YGL248W, strain PDE1, active compounds read low 1.03 | locus YGL253W, strain hxk2, active compounds read low 1.02 | locus YGR078C, strain PAC10, active compounds read low 1.03 | locus YGR135W, strain pre9, active compounds read low 0.976 | locus YGR252W, strain gcn5, active compounds read low 0.992 | locus YHR013C, strain ard1, active compounds read low 1.04 | locus YHR027C, strain rpn1, active compounds read low 0.994 | locus YHR030C, strain SLT2, active compounds read low 1.01 | locus YHR079C, strain IRE1 (second series), active compounds read low 0.99 | locus YHR094C, strain hxt1, active compounds read low 0.992 | locus YHR129C, strain ARP1, active compounds read low 1.02 | locus YHR142W, strain chs7, active compounds read low 1.04 | locus YHR200W, strain rpn10, active compounds read low 0.992 | locus YIL066C, strain RNR3, active compounds read low 1.03 | locus YIL073C, strain SPO22, active compounds read low 0.979 | locus YIL125W, strain kgd1, active compounds read low 0.994 | locus YIR030C, strain dcg1, active compounds read low 0.995 | locus YJL092W, strain hpr5, active compounds read low 1.02 | locus YJL095W, strain BCK1 (second series), active compounds read low 1.03 | locus YJL095W, strain BCK1, active compounds read low 1.04 | locus YJL115W, strain asf1, active compounds read low 1.01 | locus YJL129C, strain trk1, active compounds read low 1.03 | locus YJL134W, strain LCB3, active compounds read low 1.01 | locus YJL154C, strain vps35, active compounds read low 1.01 | locus YJL164C, strain tpk1, active compounds read low 1.01 | locus YJL166W, strain qcr8, active compounds read low 1.02 | locus YJL168C, strain set2, active compounds read low 0.992 | locus YJL187C, strain SWE1 (second series), active compounds read low 1.04 | locus YJL187C, strain SWE1, active compounds read low 1.02

From PubChem BioAssay AID1159580 (chemical genetic matrix, 2015)
